# Measured values as given in PubChem BioAssay (EPA / NIEHS).
# Activity calls are given as the source filed them. Rule for the calls: active = hit-call score of the fitted dose curve at least 0.9, where 1 is the maximum; inactive = score below 0.9.
# Tests used:
# [1] = APR_HepG2_CellCycleArrest_24hr: Apredica 24-hour HepG2 Assay for Cell Cycle Arrest (AID 2282905); conditions: imaging, actives raise or lower the signal;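 note: cell cycle arrest scored as ratio of 2N to 4N nuclear DNA content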
# Procedure, shortened: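 Compounds (0.39 to 200 uM, final DMSO 0.5% v/v) are applied to HepG2 cells for 24 hours; cells are then fixed, permeabilized and nuclei labeled with Hoechst 33342. Automated imaging measures DNA content, and activity is fitted in both directions against DMSO.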
# [2] = APR_HepG2_NuclearSize_24hr: Apredica 24-hour HepG2 Assay for Nuclear Size (AID 2282907); conditions: high-content imaging, actives raise or lower the signal
# Procedure, shortened: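 Nuclear size is measured by fluorescence high-content imaging of Hoechst-labelled HepG2 nuclei after 24 hr of treatment (0.39–200 uM, 0.5% DMSO). Cells are fixed in 3.7% formaldehyde before staining, and DMSO serves as the baseline for bidirectional curve fitting.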
# [3] = APR_HepG2_CellLoss_24hr: Apredica 24-hour HepG2 Assay for Cell Loss (AID 2282908); conditions: high-content imaging;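 for AC50: fit in both directions so a hit may be cell loss or gain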
# Procedure, shortened: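 Nuclear count serves as the viability measure: treated cells are fixed, permeabilized and labelled with Hoechst 33342, and six images per well are analysed to identify valid nuclei. Doses span 0.39–200 uM, and activity in either direction is scored against DMSO.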
# [4] = APR_HepG2_MicrotubuleCSK_24hr: Apredica 24-hour HepG2 Assay for Microtubule CSK Stabilty (AID 2282909); conditions: HepG2 microtubule cytoskeleton imaging, actives raise or lower the signal
# Procedure, shortened: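 Compounds were applied to HepG2 cells for 24 hours across 0.39–200 uM in duplicate, with final DMSO at 0.5% v/v. Fixed, permeabilized cells were labeled for alpha-tubulin and nuclei, and tubulin fluorescence was quantified by imaging, fitted bidirectionally against DMSO.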
# [5] = APR_HepG2_MitoticArrest_24hr: Apredica 24-hour HepG2 Assay for Mitotic Arrest (AID 2282910); conditions: high-content imaging, actives raise or lower the signal
# Procedure, shortened: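 HepG2, 24 hr dosing, 0.39–200 uM, 0.5% DMSO final. Formaldehyde-fixed, Triton-permeabilised, anti-phospho-histone H3 plus Hoechst. ArrayScan imaging at 20x; bidirectional fit vs DMSO baseline.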
# [6] = APR_HepG2_MitoMembPot_24hr: Apredica 24-hour HepG2 Assay for Mitochondrial Membrane Potential (AID 2282911); conditions: imaging, actives raise or lower the signal
# Procedure, shortened: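 Human hepatoma HepG2 cultures received ten compound concentrations up to 200 uM for 24 hr. Membrane-potential dye signal, captured by automated fluorescence microscopy, was scored for gain or loss against DMSO controls.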
# [7] = APR_HepG2_MitoMass_24hr: Apredica 24-hour HepG2 Assay for Mitochondrial Mass (AID 2282912); conditions: high-content imaging, actives raise or lower the signal
# Procedure, shortened: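 After 24 hr of treatment at 0.39 to 200 uM, HepG2 cells take up 250 nM MitoTracker Red CMXRos for 30 min and are then fixed with 3.7% formaldehyde. Per-well images are quantified, and any change in either direction is scored against solvent.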
# [8] = APR_HepG2_CellLoss_72hr: Apredica 72-hour HepG2 Assay for Cell Loss (AID 2282915); conditions: high-content imaging
# Procedure, shortened: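 HepG2 cells exposed 72 h to compound at 0.39–200 uM (10 concentrations, duplicate) in 0.5% DMSO. Fixed with 3.7% formaldehyde and Hoechst 33342-stained. Imaged at 20x; nuclear count gives cell number, fitted bidirectionally versus DMSO.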
# [9] = APR_HepG2_P-H2AX_72hr: Apredica 72-hour HepG2 Assay for H2AX Phosphorylation (AID 2282916); conditions: imaging, actives raise or lower the signal;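 note: phospho-histone H2A.x immunostain intensity per cell marking DNA damage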
# Procedure, shortened: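 Human hepatoma HepG2 cells are dosed across ten concentrations (0.39 to 200 uM, 0.5% v/v DMSO) and incubated 72 hr. Phospho-histone H2A.x is then detected by antibody staining alongside c-Jun and Hoechst, and quantified by automated fluorescence imaging.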
# [10] = APR_HepG2_MitoMembPot_72hr: Apredica 72-hour HepG2 Assay for Mitochondrial Membrane Potential (AID 2282917); conditions: imaging, actives raise or lower the signal
# Procedure, shortened: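 HepG2 cells dosed 72 hr with compound at 0.39–200 uM in duplicate, 0.5% v/v DMSO final. Mitochondria stained with 250 nM MitoTracker Red CMXRos for 30 min before formaldehyde fixation, imaged by high-content fluorescence; bidirectional fit versus DMSO.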
# [11] = APR_HepG2_MitoticArrest_72hr: Apredica 72-hour HepG2 Assay for Mitotic Arrest (AID 2282918); conditions: high-content imaging, actives raise or lower the signal
# Procedure, shortened: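 Mitotic arrest in HepG2 is scored from phospho-histone H3 staining after 72 hr dosing across 0.39–200 uM, with DMSO at 0.5% v/v. Nuclei are identified by Hoechst 33342 and fluorescence intensity is quantified per cell.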
# [12] = APR_HepG2_MicrotubuleCSK_72hr: Apredica 72-hour HepG2 Assay for Microtubule CSK Stabilty (AID 2282919); conditions: HepG2 microtubule cytoskeleton, high-content imaging, actives raise or lower the signal
# Procedure, shortened: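 HepG2, 72 hr cmpd exposure, 0.39–200 uM (10 pts, duplicate), 0.5% DMSO. 3.7% formaldehyde fix, 0.5% Triton perm, anti-alpha-tubulin/Cy5 plus Hoechst. HCS fluorescence intensity; bidirectional fit vs DMSO baseline; taxol as positive control.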
# [13] = APR_HepG2_P-H2AX_24hr: Apredica 24-hour HepG2 Assay for H2AX Phosphorylation (AID 2282920); conditions: high-content imaging, actives raise or lower the signal
# Procedure, shortened: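 Signal comes from a FITC-labeled secondary detecting phospho-histone H2A.x in fixed HepG2 cells, quantified by automated imaging at 20x. Dosing ran 24 hr across 0.39–200 uM with 0.5% v/v DMSO.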
# [14] = APR_HepG2_StressKinase_72hr: Apredica 72-hour HepG2 Assay for Stress Kinase (AID 2282921); conditions: HepG2 stress kinase (phospho-c-Jun) imaging, actives raise or lower the signal
# Procedure, shortened: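 After a 72 h compound treatment spanning 0.39 to 200 uM, formaldehyde-fixed cells are labelled for phosphorylated c-Jun and nuclei, imaged by automated fluorescence microscopy, and activity is fitted in both directions relative to DMSO controls.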
# [15] = APR_HepG2_StressKinase_24hr: Apredica 24-hour HepG2 Assay for Stress Kinase (AID 2282922); conditions: HepG2 stress kinase (phospho-c-Jun) imaging, actives raise or lower the signal
# Procedure, shortened: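 Read-out: phospho-c-Jun immunofluorescence (Cy3 secondary) quantified by high-content imaging at 20x, nuclei defined by Hoechst 33342. Human HepG2 liver cells dosed 24 hr, 0.39–200 uM, DMSO 0.5% v/v; gain or loss of signal fitted relative to DMSO.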
# [16] = APR_HepG2_MitoMass_72hr: Apredica 72-hour HepG2 Assay for Mitochondrial Mass (AID 2282924); conditions: high-content imaging, actives raise or lower the signal;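 note: MitoTracker Red CMXRos stain intensity per cell imaged as mitochondrial mass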
# Procedure, shortened: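 Read-out: MitoTracker Red fluorescence intensity from automated imaging (20x, six fields per well) in human HepG2 liver cells. Dosing ran 72 hr, 0.39–200 uM, 0.5% DMSO; bidirectional curve fitting versus DMSO baseline.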
# [17] = APR_HepG2_NuclearSize_72hr: Apredica 72-hour HepG2 Assay for Nuclear Size (AID 2282925); conditions: high-content imaging, actives raise or lower the signal
# Procedure, shortened: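 Read-out: nuclear diameter from Hoechst 33342 images (ArrayScan, 20x, six fields/well), via cell-cycle image analysis. HepG2 were dosed 0.39–200 uM for 72 hr in 0.5% DMSO. Bidirectional fit relative to DMSO.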
# [18] = APR_HepG2_CellCycleArrest_72hr: Apredica 72-hour HepG2 Assay for Cell Cycle Arrest (AID 2282914); conditions: high-content imaging, actives raise or lower the signal
# Procedure, shortened: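 Cell cycle arrest in HepG2 was scored from nuclear DNA content after 72 hr compound treatment (0.39–200 uM). Activity, either gain or loss, was fitted against the DMSO baseline.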
# [19] = APR_HepG2_p53Act_24hr: Apredica 24-hour HepG2 Assay for p53 Activation (AID 2282913); conditions: high-content imaging, actives raise or lower the signal;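 note: p53 protein immunofluorescence averaged per cell in HepG2 with Hoechst nuclei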
# Procedure, shortened: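 Automated fluorescence imaging quantifies p53 immunostaining in HepG2 cells after a 24 hr exposure (0.39–200 uM, duplicate, 0.5% DMSO). Nuclei are located by Hoechst 33342 staining.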
# [20] = APR_HepG2_p53Act_72hr: Apredica 72-hour HepG2 Assay for p53 Activation (AID 2282923); conditions: high-content imaging, actives raise or lower the signal;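 note: average cellular p53 protein immunofluorescence intensity in HepG2 cells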
# Procedure, shortened: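 Imaging-based endpoint: after 72 hr compound exposure (up to 200 uM, 0.5% DMSO), fixed and permeabilized monolayers were labelled with anti-p53 antibody and imaged; signal change in either direction was fitted relative to DMSO controls.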
smiles,measurement,setting,value
C[C@]12C=CC3=C4CCC(=O)C=C4CC[C@H]3[C@@H]1CC[C@@H]2O,outcome,[1],inactive
same,outcome,[2],inactive
same,AC50,[3],26.1 µM (active)
same,outcome,[4],inactive
same,AC50,[5],32.7 µM (active)
same,outcome,[6],inactive
same,outcome,[7],inactive
same,AC50,[8],21.7 µM (active)
same,outcome,[9],inactive
same,outcome,[10],inactive
same,AC50,[11],20.8 µM (active)
same,outcome,[12],inactive
same,outcome,[13],inactive
same,outcome,[14],inactive
same,outcome,[15],inactive
same,outcome,[16],inactive
same,outcome,[17],inactive
CC(C)COC(=O)c1ccccc1C(=O)OCC(C)C,AC50,[1],85.7 µM (active)
same,outcome,[2],inactive
same,AC50,[3],87 µM (active)
same,outcome,[4],inactive
same,outcome,[5],inactive
same,AC50,[6],53.7 µM (active)
same,AC50,[7],108 µM (active)
same,AC50,[18],76.2 µM (active)
same,AC50,[8],63.2 µM (active)
same,outcome,[9],inactive
same,AC50,[10],80 µM (active)
same,AC50,[11],67 µM (active)
same,outcome,[12],inactive
same,AC50,[13],77.3 µM (active)
same,outcome,[14],inactive
same,outcome,[15],inactive
same,AC50,[16],84.7 µM (active)
same,outcome,[17],inactive
CC(O)CCO (configuration not stated),outcome,[1],inactive
same,outcome,[2],inactive
same,outcome,[3],inactive
same,outcome,[4],inactive
same,outcome,[5],inactive
same,outcome,[6],inactive
same,outcome,[7],inactive
same,outcome,[19],inactive
same,outcome,[8],inactive
same,outcome,[9],inactive
same,outcome,[10],inactive
same,outcome,[11],inactive
same,outcome,[12],inactive
same,outcome,[13],inactive
same,outcome,[14],inactive
same,outcome,[15],inactive
same,outcome,[20],inactive
same,outcome,[16],inactive
same,outcome,[17],inactive
CCN(CC)N=O,outcome,[1],inactive
same,outcome,[2],inactive
same,outcome,[3],inactive
same,outcome,[4],inactive
same,outcome,[5],inactive
same,outcome,[6],inactive
same,outcome,[7],inactive
same,outcome,[19],inactive
same,outcome,[8],inactive
same,outcome,[9],inactive
same,outcome,[10],inactive
same,outcome,[11],inactive
same,outcome,[12],inactive
same,outcome,[13],inactive
same,outcome,[14],inactive
same,outcome,[15],inactive
same,outcome,[20],inactive
same,outcome,[16],inactive
same,outcome,[17],inactive
Cc1cc(N=Nc2ccccc2C)ccc1N,outcome,[2],inactive
same,AC50,[3],70 µM (active)
same,outcome,[4],inactive
same,AC50,[5],87.6 µM (active)
same,AC50,[6],101 µM (active)
same,AC50,[7],121 µM (active)
same,outcome,[19],inactive
same,AC50,[18],21.5 µM (active)
same,AC50,[8],43.1 µM (active)
same,outcome,[9],inactive
same,outcome,[10],inactive
same,outcome,[11],inactive
same,outcome,[12],inactive
same,AC50,[13],100 µM (active)
same,outcome,[14],inactive
same,AC50,[15],100 µM (active)
same,AC50,[20],2.34 µM (active)
same,outcome,[16],inactive
same,AC50,[17],56.3 µM (active)
CN(C)[C@@H]1C(=O)C(C(N)=O)=C(O)[C@@]2(O)C(=O)C3=C(O)c4c(O)cccc4[C@@](C)(O)[C@H]3C[C@@H]12,outcome,[2],inactive
same,outcome,[3],inactive
same,outcome,[4],inactive
same,outcome,[5],inactive
same,outcome,[6],inactive
same,outcome,[7],inactive
same,outcome,[19],inactive
same,outcome,[18],inactive
same,outcome,[8],inactive
same,outcome,[9],inactive
same,outcome,[10],inactive
same,outcome,[11],inactive
same,outcome,[12],inactive
same,outcome,[13],inactive
same,outcome,[14],inactive
same,outcome,[15],inactive
same,outcome,[20],inactive
same,outcome,[16],inactive
same,outcome,[17],inactive
C=CCc1ccc2c(c1)OCO2,outcome,[2],inactive
same,outcome,[3],inactive
same,outcome,[4],inactive
same,outcome,[5],inactive
same,AC50,[6],0.0311 µM (active)
same,outcome,[7],inactive
same,outcome,[19],inactive
same,outcome,[8],inactive
same,outcome,[9],inactive
same,outcome,[10],inactive
same,outcome,[11],inactive
same,outcome,[12],inactive
same,outcome,[13],inactive
same,outcome,[14],inactive
same,outcome,[15],inactive
same,outcome,[20],inactive
same,outcome,[16],inactive
same,outcome,[17],inactive
CC(C)N(Cc1ccccc1)C(=O)C(C)(C)C,outcome,[2],inactive
same,outcome,[3],inactive
same,outcome,[4],inactive
same,outcome,[5],inactive
same,outcome,[6],inactive
same,outcome,[7],inactive
same,outcome,[19],inactive
same,outcome,[8],inactive
same,outcome,[9],inactive
same,outcome,[10],inactive
same,outcome,[11],inactive
same,outcome,[12],inactive
same,outcome,[13],inactive
same,outcome,[14],inactive
same,outcome,[15],inactive
same,outcome,[20],inactive
same,outcome,[16],inactive
same,outcome,[17],inactive
